# Test results reported in publication PMC7862700, “An all-to-all approach to the identification of sequence-specific readers for epigenetic DNA modifications on cytosine”.
# Columns and labels:
# Assay in all cases: DAPPL (digital affinity profiling via proximity ligation, sequencing); 10 mM Tris-HCl pH 7.5, 50 mM NaCl, 1 mM DTT, 4% glycerol, room temperature, 30 min; GST-TFs on glutathione beads, 16-mer random dsDNA library, 0.1% formaldehyde crosslink after washing; high values mean tight binding
# Settings in all cases: protein: recombinant; tags: N-terminal GST; dsDNA, one strand shown
# ERF = target: T1, ERF (Homo sapiens, UniProt P50548 1-548)
# T1 sequence: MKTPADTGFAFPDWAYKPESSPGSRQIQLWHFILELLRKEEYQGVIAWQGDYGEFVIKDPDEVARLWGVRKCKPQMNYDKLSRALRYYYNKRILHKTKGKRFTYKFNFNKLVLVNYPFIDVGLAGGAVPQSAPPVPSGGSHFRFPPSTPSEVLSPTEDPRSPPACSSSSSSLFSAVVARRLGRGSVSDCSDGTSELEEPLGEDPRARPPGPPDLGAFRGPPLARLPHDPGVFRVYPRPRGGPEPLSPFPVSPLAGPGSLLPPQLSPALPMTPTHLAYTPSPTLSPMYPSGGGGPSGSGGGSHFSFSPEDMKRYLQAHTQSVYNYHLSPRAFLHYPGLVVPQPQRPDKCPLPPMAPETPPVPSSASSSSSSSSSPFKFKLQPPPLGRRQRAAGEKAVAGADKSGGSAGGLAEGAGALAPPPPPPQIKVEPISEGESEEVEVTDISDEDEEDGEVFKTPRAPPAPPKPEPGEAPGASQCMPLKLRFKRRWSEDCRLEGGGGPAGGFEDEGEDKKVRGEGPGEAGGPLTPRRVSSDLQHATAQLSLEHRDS
# Outline: (§1)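 Binding signal is defined as a hexamer's read frequency for one factor over its frequency for the tag-only sample. To obtain reads, GST-fused human transcription factors were expressed in yeast, captured on glutathione beads, barcoded with DNA and pooled with that sample. Pools met 200 nmole of a 16-mer random double-stranded DNA library in Tris/NaCl/DTT/glycerol buffer for 30 min at room temperature before washing, 0.1% formaldehyde crosslinking, proximity ligation (BsaI/T4 ligase, 1 h, 37 °C), PCR and Illumina NextSeq500 sequencing.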
# ETV3L = target: T2, ETV3L (Homo sapiens, UniProt Q6ZN32 1-361)
# T2 sequence: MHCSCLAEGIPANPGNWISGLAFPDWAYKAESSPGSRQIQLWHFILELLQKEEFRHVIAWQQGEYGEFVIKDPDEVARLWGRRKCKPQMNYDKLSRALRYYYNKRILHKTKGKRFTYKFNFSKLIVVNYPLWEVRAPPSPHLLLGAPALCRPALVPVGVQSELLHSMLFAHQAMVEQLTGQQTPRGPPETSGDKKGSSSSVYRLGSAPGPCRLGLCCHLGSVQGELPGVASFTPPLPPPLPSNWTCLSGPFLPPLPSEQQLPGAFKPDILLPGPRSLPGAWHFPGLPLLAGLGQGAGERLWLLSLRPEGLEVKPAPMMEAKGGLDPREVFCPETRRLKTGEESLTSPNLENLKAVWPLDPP
# Outline: as §1
# ETS2 = target: T3, ETS2 (Homo sapiens, UniProt P15036 1-469)
# T3 sequence: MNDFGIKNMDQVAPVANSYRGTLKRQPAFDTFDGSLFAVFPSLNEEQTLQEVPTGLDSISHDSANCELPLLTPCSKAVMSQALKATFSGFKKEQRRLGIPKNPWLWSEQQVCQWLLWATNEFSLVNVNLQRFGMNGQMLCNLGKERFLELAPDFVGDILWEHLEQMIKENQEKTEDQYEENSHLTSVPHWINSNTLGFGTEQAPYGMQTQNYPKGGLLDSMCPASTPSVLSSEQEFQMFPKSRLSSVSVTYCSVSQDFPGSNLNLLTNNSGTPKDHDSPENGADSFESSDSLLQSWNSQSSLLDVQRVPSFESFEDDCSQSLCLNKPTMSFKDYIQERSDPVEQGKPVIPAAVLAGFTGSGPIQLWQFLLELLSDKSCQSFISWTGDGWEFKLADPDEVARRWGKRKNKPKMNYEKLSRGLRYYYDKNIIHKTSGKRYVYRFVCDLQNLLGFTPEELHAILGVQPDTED
# Outline: as §1
# SPDEF = target: T4, SPDEF (Homo sapiens, UniProt O95238 1-335)
# T4 sequence: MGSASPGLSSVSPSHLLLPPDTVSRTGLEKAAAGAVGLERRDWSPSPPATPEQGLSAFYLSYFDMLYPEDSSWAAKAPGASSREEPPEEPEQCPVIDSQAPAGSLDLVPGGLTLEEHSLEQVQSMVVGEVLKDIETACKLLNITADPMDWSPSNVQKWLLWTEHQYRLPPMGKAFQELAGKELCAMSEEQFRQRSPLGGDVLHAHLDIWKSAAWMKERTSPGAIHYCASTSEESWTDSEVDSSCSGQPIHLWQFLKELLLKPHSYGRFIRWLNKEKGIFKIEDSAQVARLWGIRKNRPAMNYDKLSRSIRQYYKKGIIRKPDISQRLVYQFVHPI
# Outline: as §1
# ETV7 = target: T5, ETV7 (Homo sapiens, UniProt Q9Y603 1-341)
# T5 sequence: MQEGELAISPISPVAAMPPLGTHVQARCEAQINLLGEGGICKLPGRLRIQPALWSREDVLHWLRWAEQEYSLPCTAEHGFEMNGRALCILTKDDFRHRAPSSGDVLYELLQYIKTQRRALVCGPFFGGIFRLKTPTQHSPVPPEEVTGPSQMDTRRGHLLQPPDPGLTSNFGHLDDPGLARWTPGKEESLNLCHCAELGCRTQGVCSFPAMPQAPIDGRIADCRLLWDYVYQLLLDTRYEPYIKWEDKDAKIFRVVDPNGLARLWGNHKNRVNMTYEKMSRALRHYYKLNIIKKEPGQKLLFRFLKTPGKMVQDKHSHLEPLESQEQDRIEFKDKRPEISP
# Outline: as §1
# ETV3 = target: T6, ETV3 (Homo sapiens, UniProt P41162-2 1-143)
# T6 sequence: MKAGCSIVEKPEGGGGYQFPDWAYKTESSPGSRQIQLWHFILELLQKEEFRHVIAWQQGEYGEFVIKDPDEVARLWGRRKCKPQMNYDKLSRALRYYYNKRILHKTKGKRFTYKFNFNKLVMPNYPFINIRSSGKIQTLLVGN
# Outline: as §1
# ETV6 = ETV6 (Homo sapiens, UniProt P41212 1-452)
# ETV6, sequence (P41212 whole entry): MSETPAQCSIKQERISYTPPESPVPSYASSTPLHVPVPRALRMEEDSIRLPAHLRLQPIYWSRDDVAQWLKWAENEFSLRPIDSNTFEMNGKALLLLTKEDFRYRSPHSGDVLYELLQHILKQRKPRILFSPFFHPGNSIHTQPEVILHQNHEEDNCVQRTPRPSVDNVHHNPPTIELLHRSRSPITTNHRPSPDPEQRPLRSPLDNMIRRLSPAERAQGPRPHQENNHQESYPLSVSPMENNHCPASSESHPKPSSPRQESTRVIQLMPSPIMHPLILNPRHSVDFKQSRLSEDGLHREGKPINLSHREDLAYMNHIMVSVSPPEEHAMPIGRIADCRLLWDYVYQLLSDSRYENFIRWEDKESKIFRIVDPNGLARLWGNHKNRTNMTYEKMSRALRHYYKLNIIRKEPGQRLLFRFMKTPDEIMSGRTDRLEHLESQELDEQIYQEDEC
# Outline: as §1
# ELF5 = target: T7, ELF5 (Homo sapiens, UniProt Q9UKW6-2 1-255)
# T7 sequence: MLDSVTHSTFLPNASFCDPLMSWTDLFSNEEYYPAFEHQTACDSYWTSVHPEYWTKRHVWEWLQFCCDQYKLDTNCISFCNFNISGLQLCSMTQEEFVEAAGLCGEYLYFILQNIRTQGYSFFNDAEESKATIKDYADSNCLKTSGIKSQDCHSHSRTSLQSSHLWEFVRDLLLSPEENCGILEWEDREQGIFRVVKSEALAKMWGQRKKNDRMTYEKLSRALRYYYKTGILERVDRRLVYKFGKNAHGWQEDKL
# Outline: as §1
Sequence,binding signal (ERF),binding signal (ETV3L),binding signal (ETS2),binding signal (SPDEF),binding signal (ETV7),binding signal (ETV3),binding signal (ETV6),binding signal (ELF5)
TTGGGC,"1.12 fold enrichment (6-mer frequency, TF over GST control)","1.22 fold enrichment (6-mer frequency, TF over GST control)","1.12 fold enrichment (6-mer frequency, TF over GST control)","1 fold enrichment (6-mer frequency, TF over GST control)","1.09 fold enrichment (6-mer frequency, TF over GST control)","1.04 fold enrichment (6-mer frequency, TF over GST control)","1.11 fold enrichment (6-mer frequency, TF over GST control)",–
CGCTAG,"1.08 fold enrichment (6-mer frequency, TF over GST control)","1.06 fold enrichment (6-mer frequency, TF over GST control)","1.03 fold enrichment (6-mer frequency, TF over GST control)","1.08 fold enrichment (6-mer frequency, TF over GST control)",–,–,"1.04 fold enrichment (6-mer frequency, TF over GST control)","1.05 fold enrichment (6-mer frequency, TF over GST control)"
TTGAGG,"1.12 fold enrichment (6-mer frequency, TF over GST control)","1.03 fold enrichment (6-mer frequency, TF over GST control)","1.04 fold enrichment (6-mer frequency, TF over GST control)",–,"1.03 fold enrichment (6-mer frequency, TF over GST control)","1.12 fold enrichment (6-mer frequency, TF over GST control)","1.13 fold enrichment (6-mer frequency, TF over GST control)","1.11 fold enrichment (6-mer frequency, TF over GST control)"
GCGCCT,"1.05 fold enrichment (6-mer frequency, TF over GST control)","1.07 fold enrichment (6-mer frequency, TF over GST control)","1.02 fold enrichment (6-mer frequency, TF over GST control)",–,"1.06 fold enrichment (6-mer frequency, TF over GST control)","1.1 fold enrichment (6-mer frequency, TF over GST control)","1.12 fold enrichment (6-mer frequency, TF over GST control)","1.04 fold enrichment (6-mer frequency, TF over GST control)"
ACTCGC,"1.17 fold enrichment (6-mer frequency, TF over GST control)","1.08 fold enrichment (6-mer frequency, TF over GST control)","1.14 fold enrichment (6-mer frequency, TF over GST control)",–,"1.09 fold enrichment (6-mer frequency, TF over GST control)","1.08 fold enrichment (6-mer frequency, TF over GST control)","1.25 fold enrichment (6-mer frequency, TF over GST control)","1.08 fold enrichment (6-mer frequency, TF over GST control)"
TGACTG,"1.15 fold enrichment (6-mer frequency, TF over GST control)","1.16 fold enrichment (6-mer frequency, TF over GST control)","1.17 fold enrichment (6-mer frequency, TF over GST control)","1.05 fold enrichment (6-mer frequency, TF over GST control)",–,–,"1.06 fold enrichment (6-mer frequency, TF over GST control)",–
ACGCAC,"1.13 fold enrichment (6-mer frequency, TF over GST control)","1.01 fold enrichment (6-mer frequency, TF over GST control)","1.09 fold enrichment (6-mer frequency, TF over GST control)",–,"1.03 fold enrichment (6-mer frequency, TF over GST control)","1.13 fold enrichment (6-mer frequency, TF over GST control)","1.02 fold enrichment (6-mer frequency, TF over GST control)","1.03 fold enrichment (6-mer frequency, TF over GST control)"
AATCGC,"1.01 fold enrichment (6-mer frequency, TF over GST control)","1.05 fold enrichment (6-mer frequency, TF over GST control)","1.17 fold enrichment (6-mer frequency, TF over GST control)",–,"1.07 fold enrichment (6-mer frequency, TF over GST control)","1.08 fold enrichment (6-mer frequency, TF over GST control)","1.17 fold enrichment (6-mer frequency, TF over GST control)","1.1 fold enrichment (6-mer frequency, TF over GST control)"
GAAAAA,"1.08 fold enrichment (6-mer frequency, TF over GST control)","1.16 fold enrichment (6-mer frequency, TF over GST control)","1.2 fold enrichment (6-mer frequency, TF over GST control)",–,"1.16 fold enrichment (6-mer frequency, TF over GST control)","1.09 fold enrichment (6-mer frequency, TF over GST control)","1.17 fold enrichment (6-mer frequency, TF over GST control)","1.22 fold enrichment (6-mer frequency, TF over GST control)"
ACGATC,"1.16 fold enrichment (6-mer frequency, TF over GST control)","1.02 fold enrichment (6-mer frequency, TF over GST control)","1.14 fold enrichment (6-mer frequency, TF over GST control)",–,"1 fold enrichment (6-mer frequency, TF over GST control)","1.03 fold enrichment (6-mer frequency, TF over GST control)",–,"1.01 fold enrichment (6-mer frequency, TF over GST control)"
TAGCGA,"1.19 fold enrichment (6-mer frequency, TF over GST control)","1.02 fold enrichment (6-mer frequency, TF over GST control)","1.01 fold enrichment (6-mer frequency, TF over GST control)","1.02 fold enrichment (6-mer frequency, TF over GST control)",–,–,"1 fold enrichment (6-mer frequency, TF over GST control)",–
